Source: PubChem BioAssay (Broad Institute)
Shown are actives, neighbours in structure and some others; about 2.7% of the full set was active somewhere.
Env fusion inh – inhibitors of HIV Env-mediated cell fusion | 360,000 compounds, 1.1% hits | HeLa-JRFL Env/CEM21 cell fusion, luciferase | inhibition, % at 12.3 µM | AID 651610;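 active = mean replicate inhibition score of at least 50 and every replicate individually at or above 50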;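 note: 0% = plate neutral controls and 100% = maraviroc near 300 nM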
Wnt act – activators of Wnt/beta-catenin signaling; Wnt/beta-catenin reporter cell assay, activator, plate reader; activation, % at 9.35 µM; 300,000 compounds, 1.2% hits; AID 743398; in the data active = activation above about 30%, passing the limit was not always enough;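 note: 0% = neutral control wells and 100% = positive control wells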
GSIS activator – primary screen for activators of insulin secretion dependent on glucose, INS-1E cells, GLuc reporter luminescence | INS-1E GLuc reporter insulin secretion, 2-3 h | activation, % at 16.6 µM | 370,000 compounds, 0.61% hits | AID 743287;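 active = lowest replicate activation of at least 40%, so every replicate reaches that level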;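 note: 0% = median of neutral control wells and 100% = median of IBMX positive control wells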
F508del corr – correctors of CFTR F508del function in bronchial epithelial cells; 350,000 compounds, 0.36% hits; AID 720511; activity (quench increase), % at 7.58 µM; CFBE cells, YFP halide quenching; stimulated with forskolin plus potentiator P3; % fluorescence drop versus neutral controls;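 active = mean added fluorescence quench of at least 8% versus neutral control, with both replicates also reaching 8%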;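 note: cells transiently co-express mutant CFTR-F508del with the halide-sensitive YFP; corrector assay measuring rescue of mutant channel to the surface after 24 h compound exposure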
MITF act – activators of MITF-driven TRPM1 promoter activity in SK-MEL-5 cells. SK-MEL-5 TRPM1-promoter luciferase, 24 h; % of positive control, neutral wells = 0. activation, % at 12.5 µM. 300,000 compounds, 0.75% hits. AID 588334;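 active = mean activation of at least 80% with every replicate also reaching 80%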;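 note: 0% = neutral control wells and 100% = parthenolide positive control wells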
The depositor's hits bear a star; . = not tested or not shown; [ ] = remark or other dose.

SMILES	Env fusion inh	Wnt act	GSIS activator	F508del corr	MITF act
COC(=O)/C=C/c1ccccc1S(=O)(=O)N(Cc1ccccc1)Cc1ccco1	-209	-18	7	8.3*	-38
Oc1ccc(Br)cc1/C=N/N1CCCCC1	-81	3	-19	.	110*
CCC(=O)Nc1ccc2c(c1)OC[C@H](C)N(Cc1ccccc1OC)C[C@H](C)[C@H](OC)CN(C)C2=O	.	.	3	-1	.
C[C@@H](NC(=O)C[C@@H]1CC[C@@H](NC(=O)Cc2ccccn2)[C@H](CO)O1)c1ccccc1	4[16.7 µM]	.	7	1	.
CCOc1ccc(CCNC(=O)COC(=O)c2cccnc2SC)cc1OCC	2	1	55*	-3	-9
CCOC(=O)CSc1nc2ccccc2c(=O)n1CC1COc2ccccc2O1 (stereo not given)	65*	-1	.	.	3
O=C(C[C@@H]1C[C@@H]2c3cc(NC(=O)c4cccnc4)ccc3O[C@@H]2[C@H](CO)O1)NCC(F)(F)F	-19[16.7 µM]	.	3	-4	.
O=C(NCc1ccccc1)c1onc(CSc2ccc(F)cc2)c1C(=O)NCc1ccccc1	-4	-3	-12	1	4
CCOC(=O)c1nc(Nc2ccc(N3CCC(C)CC3)cc2)c2ccccc2n1	62*	-2	.	2	8
CCc1sc(C(=O)N2CCc3ccccc32)cc1C	-178	39*	4	-3	64
C[C@@H]1CN([C@@H](C)CO)C(=O)c2cc(NS(=O)(=O)c3ccc(F)cc3)ccc2O[C@@H](C)CCCCO[C@@H]1CN(C)C(=O)c1ccccc1	27[16.7 µM]	.	-5	1	.
CCN(C[C@H]1N[C@@](CC)(C(=O)OC)[C@H]2C(=O)N(Cc3ccccc3)C(=O)[C@@H]12)S(=O)(=O)c1ccc(C(C)(C)C)cc1	58*	-1	-17	-4	5
C[C@H]1CN([C@@H](C)CO)C(=O)c2cc(-c3ccc(F)cc3)cnc2O[C@@H]1CN(C)C(=O)c1ccncc1	4[16.7 µM]	.	2	-1	.
Cc1cc(C)c(C(N)=O)c(Nc2cccc(Cl)c2)n1	.	2	8	1	5
COc1cc2[nH]c(-c3cccc(F)c3)cc(=O)c2cc1OC	-32	1	7	2	-10
COc1ccc(-c2cn3c(C)c(C(=O)Nc4cccc(NC(C)=O)c4)sc3n2)cc1	71*	.	.	.	.
CC(C)CC(=O)Nc1cccc(-c2nc3ncccc3o2)c1	-19	-2	41*	0	19
COc1cccc(S(=O)(=O)N2CCC3(CC2)CN(C(=O)Nc2cccc(F)c2)[C@@H](CO)c2[nH]c4cc(OC)ccc4c23)c1	72*[16.7 µM]	.	9	1	.
COc1cc(/C=C2\SC(=S)N(NC(=O)c3ccncc3)C2=O)ccc1O	9	-1	-19	13*	3
O=C(NC1CCCC1)c1ccc(Cl)c(S(=O)(=O)N2CCOCC2)c1	16	0	47*	0	-3
COc1ccc(-c2ccc([C@H]3[C@@H](CO)N4C(=O)CN(C(=O)C5CCCC5)C[C@H]34)cc2)cc1	.	.	-7	2	.
O=C(Nc1ccccc1)NC1CCCc2ccccc21 (stereo not given)	8	.	11	0	-7
Cc1noc(C)c1S(=O)(=O)Nc1ccc2c(c1)C(=O)N([C@H](C)CO)C[C@@H](C)[C@@H](CN(C)C(=O)Nc1ccc(F)cc1)O2	-7[16.7 µM]	.	-2	-5	.
Cc1cc(C)n2nc(N)nc2n1	.	-1	.	-3	-11
Cc1ccc(/C=N/c2sc3c(c2C#N)CCC3)s1	.	5	.	.	92*
SMILES	Env fusion inh	Wnt act	GSIS activator	F508del corr	MITF act
CCOC(=O)c1nc(Nc2ccc(Nc3ccccc3)cc2)c2ccccc2n1	13	-1	15	1	14
C[C@H](CO)N1C[C@H](C)[C@@H](CN(C)Cc2ccc(C(F)(F)F)cc2)OCCCC[C@H](C)Oc2ccc(NC(=O)Nc3ccc(C(F)(F)F)cc3)cc2C1=O	29[16.7 µM]	.	5	4	.
C[C@@H]1CN([C@@H](C)CO)C(=O)Cc2cc(NS(=O)(=O)c3ccc(Cl)cc3)ccc2O[C@@H]1CN(C)S(=O)(=O)c1ccccc1	7[16.7 µM]	.	-29	1	.
COc1ccc2[nH]c(=O)c(CN(Cc3nnnn3Cc3ccccc3)CC3CCCO3)cc2c1 (stereo not given)	112*	16	.	.	2
c1ccc(CN(Cc2ccccc2)C(c2ccnc3ccccc23)c2nnnn2-c2ccc3c(c2)OCCO3)cc1 (stereo not given)	22	-2	-43	-4	.
O=C(Nc1ccc(Cl)c(Cl)c1)N[C@@H]1CC[C@H](CCn2cc(C3CCCC3)nn2)O[C@@H]1CO	.	.	-15	1	.
O=C(COc1ccc(C(=O)c2ccccc2)cc1)NC1CCCCCC1	7	49*	-26	.	-8
